High-throughput results as filed in PubChem.
Most compounds without a hit are left out; they make up all but 2.5% or so of the library.
Cruzain inh Det: qHTS Assay for Promiscuous and Specific Inhibitors of Cruzain (with detergent); 200,000 compounds, 0.43% hits; Potency, µM, actives largely listed as inhibitors; Cruzipain (Trypanosoma cruzi), P25779; purified cruzain, Z-FR-AMC fluorescence, 0.01% Triton; AID 1478, 2009; further: nearly all actives have a fitted effect of over 40% in size
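Read-out: AMC fluorescence (360 nm excitation, 450 nm emission), four reads over 2 min, first-to-third difference used. Conditions: cruzain 1.5 nM, Z-FR-AMC 2 uM, pH 5.5 acetate, 5 mM DTT, 0.01% Triton X-100.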
Cruzain inh noDet: qHTS Assay for Promiscuous and Specific Inhibitors of Cruzain (without detergent); Cruzipain (Trypanosoma cruzi), P25779; purified cruzain, Z-FR-AMC fluorescence, no detergent; Potency, µM, most hits filed as inhibitors; 200,000 compounds, 2.3% hits; further: nearly all actives have a fitted effect of over 40% in size
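Detergent-free condition (0.00005% Triton X-100) in acetate buffer pH 5.5 with DTT. 1.5 nM enzyme and compound were pre-mixed 15 min, then 2 uM Z-FR-AMC substrate added; reaction progress from fluorescence change between first and third reads (60 s).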
Papain counter: qHTS Assay for Inhibitors of Papain: Counterscreen for Cruzain Assay | 410 compounds, 41% hits | AID 2161, 2009 | purified papain, Z-FR-AMC fluorescence cleavage | shares compounds with Cruzain inh Det | Potency, µM, usual class: inhibitors; further: nearly all actives have a fitted effect of over 35% in size
Target sequence (P00784 whole entry, looked up): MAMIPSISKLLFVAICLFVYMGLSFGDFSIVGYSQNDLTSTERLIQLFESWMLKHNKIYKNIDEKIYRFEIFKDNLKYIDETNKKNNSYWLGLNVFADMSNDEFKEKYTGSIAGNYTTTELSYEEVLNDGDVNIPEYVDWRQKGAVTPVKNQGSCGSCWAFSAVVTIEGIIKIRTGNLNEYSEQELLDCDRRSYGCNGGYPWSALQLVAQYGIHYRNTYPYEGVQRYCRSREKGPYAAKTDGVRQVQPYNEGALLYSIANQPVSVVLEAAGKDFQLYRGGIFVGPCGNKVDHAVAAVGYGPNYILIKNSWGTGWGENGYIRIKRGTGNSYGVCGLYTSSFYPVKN
Each line names hits and unclear results; the compound was inactive in the other large screens (follow-up assays come after a bar, where shown). The call rests on the fitted dose curve; in most records, active means well fitted curve in the direction sought with a large enough effect; inconclusive means small, poorly fitted or top-dose-only effect, or another doubt; inactive means no such curve, though single readings can be large; an effect the other way counts as inactive or inconclusive.

NC(=S)N/N=C/c1ccc(-c2ccc(Cl)c(Cl)c2)o1	Cruzain inh Det 0.631µM, Cruzain inh noDet 0.631µM | Papain counter 6.31µM
CCNc1ccc(C(=O)N/N=C/c2c(C)nn(-c3ccccc3)c2N2CCCC2)cc1[N+](=O)[O-]	none
O=[N+]([O-])c1ccc(Cl)c(CNc2ncnc3c2ncn3[C@@H]2CCCCO2)c1	none
COc1ccc(-n2nc(C(=O)NCCc3ccc(OC)c(OC)c3)c3c4ccccc4n(C)c3c2=O)cc1	Cruzain inh noDet inconclusive
CC(C)C[C@H](N)c1nnc(S(=O)(=O)Cc2ccc(F)cc2)o1	Cruzain inh Det 13µM, Cruzain inh noDet 13µM | Papain counter inactive
Nc1c(C(=O)NCCC2=CCCCC2)sc2ccc(S(=O)(=O)N3CCCCC3)cc12	Cruzain inh Det 3.5µM, Cruzain inh noDet 13µM | Papain counter inactive
CCCCOc1ccc(S(=O)(=O)Nc2ccc(NC(C)=O)cc2)cc1	none
C=C[C@@H]1CN2CC[C@H]1CC2[C@H](O)c1ccnc2ccccc12 (some centres undefined)	none
CCCC(=O)NCc1ccc2c(c1)cc(C)n2C	none
CC(=O)c1ccc(NS(=O)(=O)c2c(C)nc3scc(C)n3c2=O)cc1	none
C[C@@H](C(=O)Nc1ccc2ccccc2c1)[C@@H]1C[C@@]1(C)[C@@H](NS(=O)(=O)c1ccccc1)c1ccccc1	Cruzain inh noDet inconclusive
O=c1c(Oc2ccccc2F)coc2cc(OCc3cnn(-c4ccccc4)c3)ccc12	none
CCOC(=O)[C@H](CCc1ccccc1)N[C@@H](C)C(=O)N1[C@H](C(=O)O)C[C@H]2CCCC[C@@H]21	Cruzain inh noDet inconclusive | Papain counter inactive
COc1ccc(-c2nnc(NC(=O)c3ccc(S(=O)(=O)N4CCCc5ccccc54)cc3)o2)cc1	none | Papain counter inactive
CCCNC(=O)c1ccc2nc(-c3ccccc3)c(-c3ccccc3)nc2c1	Cruzain inh noDet inconclusive
OCCN(CCO)c1ccc(C(c2ccccc2Cl)c2ccc(N(CCO)CCO)cc2Cl)c(Cl)c1	Cruzain inh noDet inconclusive | Papain counter inactive
Cn1c(=O)c(=O)n(C)c2cc(NS(=O)(=O)c3ccc(Br)cc3)c(Cl)cc21	none
Cc1ccc2cc(CN(Cc3ccco3)Cc3nnnn3Cc3ccco3)c(=O)[nH]c2c1	none (no result: Cruzain inh Det, Cruzain inh noDet) | Papain counter inactive
CC(C)CC(=O)O/N=C1\C(=O)N(c2ccccc2)c2ccccc21	Cruzain inh Det 0.631µM, Cruzain inh noDet 2.51µM | Papain counter 1.12µM
CCN(Cc1ccccc1)C(=O)c1c(C)oc2ncn(C)c(=O)c12	none
O=C(Nc1ccc(N2CCOCC2)c(Cl)c1)c1cc2ccccc2o1	none
CN(C)S(=O)(=O)c1cc(NC(=O)COC(=O)Cc2ccccc2)ccc1Cl	none
Cc1c(C(=O)Nc2ccc(F)cc2F)nnn1-c1ccccc1Br	none
CC(=O)N1CCN(C(=S)c2ccc(N(C)C)cc2)CC1	none
Cc1ccc(NC(=O)Nc2nnc(N3CCCC3)s2)cc1	none
CCOC(=O)c1c(C)oc2nc(C)nc(NCCc3ccc(SC)cc3)c12	none
COc1cccc2c1[C@@H]1CN(CCCCn3c(=O)[nH]c4c(sc5ncc(-c6ccccc6)nc54)c3=O)C[C@@H]1CO2	Cruzain inh Det 28µM, Cruzain inh noDet inconclusive | Papain counter inactive
CCSc1nnc(NC(=O)c2ccc(Br)s2)s1	Cruzain inh noDet 25µM | Papain counter inactive
CCCCS(=O)(=O)c1oc(-c2ccc(F)cc2)nc1S(=O)(=O)c1ccccc1	none
CN1CCN(c2ncc3ncc(=O)n(-c4ccccc4)c3n2)CC1	Cruzain inh Det inconclusive, Cruzain inh noDet 20µM | Papain counter 14.1µM
COc1ccc(C2=C(C)C(=O)N(Cc3ccc(C(=O)NCc4ccc(C)cc4)cc3)S2(=O)=O)cc1	none
CC1=C(c2ccc(C(C)C)cc2)S(=O)(=O)N=C1N1CCC(C(=O)NCc2ccc(C)o2)CC1	none
CCc1ccc2[nH]c(=O)c(CN(Cc3ccccc3)Cc3nnnn3Cc3ccccc3)cc2c1	none (no result: Cruzain inh Det, Cruzain inh noDet) | Papain counter inactive
COCCN1Cc2cccc(C(=O)Nc3ccc(C)c(F)c3)c2C1=O	Cruzain inh noDet inconclusive
O=C(NCCc1nc2ccccc2[nH]1)c1cc([N+](=O)[O-])cc([N+](=O)[O-])c1	Cruzain inh Det 3.5µM | Papain counter inactive
CC1(C)Cc2c(C#N)c(N3CCN(C(=O)c4ccco4)CC3)nc(-c3ccco3)c2CS1	Cruzain inh Det 28µM, Cruzain inh noDet 16µM | Papain counter 3.5µM
Cc1ccc(S(=O)(=O)N2CCOCC2)cc1NC(=O)COC(=O)CNC(=O)c1ccc(C(C)(C)C)cc1	Cruzain inh noDet inconclusive
CCc1cccc(N2C(=O)CS(=O)(=O)C23C(=O)N(Cc2ccc(F)cc2)c2ccc(C)cc23)c1 (centres undefined)	Cruzain inh noDet inconclusive
C[C@@H]1C(c2ccc(F)cc2)=NN(c2ccccc2)[C@H]1C(=O)N1CCOC1=O	none
N=c1c(C(=O)NCc2ccc(F)cc2)cc2c(=O)n3ccccc3nc2n1CC1CCCO1 (centres undefined)	Cruzain inh Det 32µM, Cruzain inh noDet inconclusive | Papain counter 16µM
COC(=O)c1ccc(C(/C=C/[C@@H](C)C(=O)N[C@H](C)CO)NC(=O)OCc2ccccc2)cc1 (some centres undefined)	none
Cc1ccccc1C(=O)NC1(C(F)(F)F)N=C(c2ccccc2)N(C2CCCCC2)C1=O (centres undefined)	Cruzain inh noDet inconclusive
Cc1oc(=O)c(NC(=O)c2ccc(Cl)cc2)cc1C(=O)c1ccccc1	Cruzain inh Det 2.51µM, Cruzain inh noDet 2µM | Papain counter inactive
Cc1cc(/C=N\NC(=O)CC(=O)NC2CCCCC2)c(C)n1-c1ccc(Cl)c(Cl)c1	none
